In PubChem BioAssay (NCATS):
Inconclusive results are not listed. Calls of active or inactive are those of the source. Calls follow the shape of the dose curve; as a rule, active = well fitted curve in the direction sought with a large enough effect; inconclusive = small, poorly fitted or top-dose-only effect, or another doubt; inactive = no such curve, though single readings can be large; an effect the other way counts as inactive or inconclusive.

Columns and labels:
[1] = tested on: Hek293T; assay: Primary qHTS to identify gynecologic anti-cancer compounds using libraries of approved drugs and bioactive compounds (AID 1345084); conditions: Gynecologic cancer cell panel viability, ATPlite luminescence, 48 h, control line for the selectivity index; series mostly up to 57.5 µM; also: nearly all actives have a fitted effect of over 55% in size
Procedure, shortened: (§1)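 Measured: luminescence after ATPlite addition (15 min, RT). Exposure: 48 h, 37 C, 5% CO2.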

[2] = tested on: PA-1; assay: as above; conditions: Gynecologic cancer cell panel viability, ATPlite luminescence, 48 h; series mostly up to 57.5 µM
Procedure, shortened: as §1

[3] = qHTS assay to identify inhibitors of the type 1 interferon - major histocompatibility complex class I in skeletal muscle: Counter screen cell viability and HiBit confirmation (AID 1347412); conditions: iHSKM muscle cells + IFN-b, HiBiT or CellTiter-Glo, 24 h; for activity change, negative = inhibition: at 45.9 µM (top of the series); as to all read-outs here: nearly all actives have a fitted effect of over 60% in size
Procedure, shortened: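 Human myoblast knock-in line, 4.0 ng/ml IFN-beta stimulation, 24 h compound treatment. Endpoints: HiBiT lytic luminescence (HLA-B level) and CellTiter Glo (ATP). Dosing 12 concentrations, 3-fold steps, 46 uM highest final.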

[4] = tested on: OV90; assay: Primary qHTS to identify gynecologic anti-cancer compounds using libraries of approved drugs and bioactive compounds (AID 1345084); conditions: Gynecologic cancer cell panel viability, ATPlite luminescence, 48 h; series mostly up to 57.5 µM; also: nearly all actives have a fitted effect of over 55% in size
Procedure, shortened: as §1

[5] = tested on: SKOV3; assay: as above; conditions: Gynecologic cancer cell panel viability, ATPlite luminescence, 48 h; series mostly up to 57.5 µM
Procedure, shortened: as §1

[6] = tested on: Tov-21-G; assay: as above; conditions: Gynecologic cancer cell panel viability, ATPlite luminescence, 48 h; series mostly up to 57.5 µM
Procedure, shortened: as §1

[7] = tested on: Tov112D; assay: as above; conditions: Gynecologic cancer cell panel viability, ATPlite luminescence, 48 h; series mostly up to 57.5 µM
Procedure, shortened: as §1

[8] = tested on: JEG-3; assay: as above; conditions: Gynecologic cancer cell panel viability, ATPlite luminescence, 48 h; series mostly up to 57.5 µM
Procedure, shortened: as §1

[9] = Drug repurposing screens with cells derived from glioblastoma tumor samples (AID 1345199); conditions: GBM patient neurospheres viability, ATP luminescence, 48 h; also: nearly all actives have a fitted effect of over 40% in size
Procedure, shortened: (§2)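 Primary testing used CD133+ neurospheres from four GBM patients, seven concentrations, 48 h exposure and ATP-based viability; confirmation added three slower-growing patient lines.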

[10] = tested on: astro; assay: as above; conditions: viability, ATP luminescence, 48 h; series mostly up to 45.9 µM
Procedure, shortened: as §2

[11] = at 45.9 µM (top of the series), tumour line B
[12] = at 45.9 µM (top of the series), tumour line D
[13] = at 46.1 µM (top of the series), tumour line C
% is scaled to controls: 0 for no effect and ±100 for the full control effect; potency is read from the fitted curve at half-maximal effect.

CC1(COc2ccc3c(c2)ncn3-c2ccc3cccc(N4CCC(N)CC4)c3n2)COC1
active: Potency [1] 20 µM | Potency [2] 8.91 µM | Potency ([3]; HiBiT) 3.52 µM | Potency ([3]; Viability) 27.9 µM

CN1CCC(COc2cnc(-c3cccc(Cn4nc(-c5cccc(C#N)c5)ccc4=O)c3)nc2)CC1
inactive: Potency [1] | Potency [4] | Potency [2] | Potency [5] | Potency [6] | Potency [7]

CNc1nc(Nc2ccc(C(=O)N3CCOCC3)cc2OC)ncc1Cl
inactive: Potency [1] | Potency [2] | Potency [5] | Potency [6] | Potency [7]

Nc1[nH]nc2nnc(-c3c(-c4ccccc4)nn4ccccc34)cc12
inactive: Potency [1] | Potency [4] | Potency [2] | Potency [5] | Potency [6] | Potency [7]

Cc1cc(-c2ncc(CC(=O)Nc3ccc(-c4cnccn4)cn3)cc2C)ccn1
active: Potency [5] 39.8 µM
inactive: Potency [8] | Potency [4] | Potency [6] | Potency [7]

COc1ccc(Cn2ccc3ccc(C(=O)NO)cc32)cc1
inactive: Potency [1] | Potency [4] | Potency [7]

CCN(CCO)CCCOc1ccc2c(Nc3cc(CC(=O)Nc4cccc(F)c4)[nH]n3)ncnc2c1
inactive: Potency [1] | Potency [8] | Potency [5] | Potency [6]

O=C(Nc1cccc2c(=O)cc(-c3nn[nH]n3)oc12)c1ccc(OCCCCc2ccccc2)cc1
inactive: Potency [1] | Potency [8] | Potency [2] | Potency [5] | Potency [6] | Potency [7] | activity, negative = cell killing [9, 11] 1.64% | activity, negative = cell killing [9, 12] -5.85% | activity, negative = cell killing [9, 13] 16% | Potency [10]

C[C@@H](N)c1ccc(C(=O)Nc2ccnc3[nH]ccc23)cc1
inactive: Potency [8] | Potency [4]
active: Potency [6] 31.6 µM | Potency [7] 25.1 µM

Cc1ccc2c(c1)c1c(n2CCc2ccc(C)nc2)CCN(C)C1
inactive: Potency [8] | Potency [4]

CCn1c(-c2nonc2N)nc2cncc(CNC3CCNCC3)c21
inactive: Potency [8] | Potency [2] | Potency [7]

CN(C)CCCNC(=O)c1ccc(-c2cc(O)c3ncccc3c2)cc1
inactive: Potency [1] | Potency [8] | Potency [5]

O=C(Nc1ccc(OC(F)(F)F)cc1)c1sccc1NCc1ccnc2ccccc12
inactive: Potency [1] | Potency [8] | Potency [5] | Potency [6] | Potency [7]

COc1nccc(-c2c(-c3ccc(F)cc3)ncn2C2CCNCC2)n1
inactive: Potency [1] | Potency [8] | Potency [5] | Potency [7]

CCC(=O)N1CCN(c2ccc(-n3c(=O)ccc4cnc5ccc(-c6cnc7ccccc7c6)cc5c43)cc2C(F)(F)F)CC1
inactive: activity change, negative = cytotoxicity [8] -16.3% [at 11.6 µM]
active: Potency [1] 0.1 µM | Potency [2] 0.126 µM | Potency [6] 0.0794 µM

Cc1cc2c(cc1C1(c3ccc(C(=O)O)cn3)CC1)C(C)(C)CCC2(C)C
inactive: Potency [8] | Potency [4]

O=C1NC(=O)C(c2cnc3ccccn23)=C1c1cn2c3c(cccc13)CN(C(=O)N1CCOCC1)CC2
active: Potency [5] 1.41 µM
inactive: Potency [1] | Potency [8] | Potency [2] | Potency [7]

C[C@@H]1CCO[C@H]2Cn3cc(C(=O)NCc4ccc(F)cc4F)c(=O)c(O)c3C(=O)N12
inactive: Potency [8]
active: Potency [6] 25.1 µM

Clc1ccc(C2(c3ccc(-c4cn[nH]c4)cc3)CCNCC2)cc1
inactive: Potency [8] | Potency [7]
active: Potency [5] 31.6 µM | Potency [6] 12.6 µM

CCNC(=O)c1noc(-c2cc(C(C)C)c(O)cc2O)c1-c1ccc(CN2CCOCC2)cc1
inactive: Potency [8]
active: Potency [4] 3.98 µM | Potency [2] 0.251 µM

CNC(=O)c1cc(Oc2ccc(NC(=O)Nc3ccc(Cl)c(C(F)(F)F)c3)c(F)c2)ccn1
inactive: Potency [1] | Potency [2] | Potency [5] | Potency [6] | Potency [7] | activity change, negative = inhibition ([3]; HiBiT) -24.1% | activity change, negative = inhibition ([3]; Viability) 2.73%

CN1c2ccccc2C(=O)N2CCc3c([nH]c4ccccc34)C21 (stereo not given)
active: Potency [8] 3.98 µM | Potency [2] 7.08 µM | Potency [6] 8.91 µM | Potency [7] 3.55 µM

N#CC1(c2cccc(C(=O)Nc3cc(Oc4ccc5nc(NC(=O)C6CC6)sc5n4)ccc3F)c2Cl)CC1
inactive: Potency [8]
active: Potency [2] 10 µM | Potency [5] 20 µM | Potency [6] 3.98 µM | Potency [7] 5.62 µM

Cc1ccccc1C(=O)c1ccc(Nc2ccc(Br)cc2N)cc1Cl
inactive: Potency [1] | Potency [4] | Potency [5] | Potency [6] | Potency [7]

Nc1ncnc2c1c(-c1cccc(OCc3ccccc3)c1)cn2C1CC(CN2CCC2)C1 (stereo not given)
active: Potency [1] 14.1 µM | Potency [4] 22.4 µM | Potency [2] 14.1 µM | Potency [6] 35.5 µM | Potency ([3]; HiBiT) 22.2 µM

C[C@@]1(C(=O)Nc2ccc(F)nc2)CCCN1c1nc(Nc2cc(C3CC3)[nH]n2)c2cccn2n1
active: Potency [2] 5.01 µM | Potency [6] 12.6 µM
inactive: Potency [8] | Potency [7]

CC[C@H](CC#N)OC(=O)N[C@@H](C)c1cccc(NC(=O)Nc2ccc(-c3cnco3)c(OC)c2)c1
inactive: Potency [8] | activity change, negative = inhibition ([3]; Viability) -7.06%
active: Potency [1] 1.78 µM | Potency [2] 0.355 µM | Potency [5] 6.31 µM | Potency [6] 1.26 µM

COc1ccnc(CS(=O)c2nc3ccc(OC(F)F)cc3[nH]2)c1OC (stereo not given)
inactive: Potency [1] | Potency [8] | Potency [2] | Potency [5] | Potency [6] | Potency [7] | activity, negative = cell killing [9, 11] -25.5% | activity, negative = cell killing [9, 12] -22.5% | activity, negative = cell killing [9, 13] -15.1% | Potency [10]

Nc1ccc(-c2ccc3ncc4ccc(=O)n(-c5cccc(C(F)(F)F)c5)c4c3c2)cn1
active: Potency [1] 0.316 µM | Potency [8] 8.91 µM | Potency [6] 17.8 µM

O=C(CCCN1CCN(c2ccc(F)cc2)CC1)NC1c2ccccc2CSc2ccccc21 (stereo not given)
inactive: Potency [1] | Potency [8] | Potency [2] | Potency [5] | Potency [6] | Potency [7] | activity, negative = cell killing [9, 11] -21% | activity, negative = cell killing [9, 12] -27.4% | Potency [10]
active: Potency ([9]; tumour line A) 3.98 µM

Fc1ccc(CNc2ncnc3ccc(F)cc23)cc1
inactive: Potency [8]

CC1(C)CC(=O)c2c(C(F)(F)F)nn(-c3ccc(C(N)=O)c(NC4CCC(O)CC4)c3)c2C1 (stereo not given)
active: Potency [5] 0.398 µM
